52 molecules from PubChem BioAssay AID588795 (National Center for Advancing Translational Sciences (NCATS), 2011) can be followed below.

Molecules are shown by their SMILES. Among all 390,000 compounds or so, about 1,400 (0.36%) were called active. Not shown: some 2% with an inconclusive outcome. The full list was thinned out, with actives kept by preference. A number with no mark means an inactive call. The call rests on the fitted dose curve; in most records, active means well fitted inhibition curve with a large enough effect; inconclusive means small, poorly fitted or top-dose-only effect; inactive means no such curve, though single readings can be large or run the other way.
On the % scale 0 is the no-effect control and ±100 the full control effect; potency means the concentration at half of the fitted maximal effect.

Flap endonuclease 1 (Homo sapiens), sequence (P39748 whole entry, looked up, the tested form may be a part): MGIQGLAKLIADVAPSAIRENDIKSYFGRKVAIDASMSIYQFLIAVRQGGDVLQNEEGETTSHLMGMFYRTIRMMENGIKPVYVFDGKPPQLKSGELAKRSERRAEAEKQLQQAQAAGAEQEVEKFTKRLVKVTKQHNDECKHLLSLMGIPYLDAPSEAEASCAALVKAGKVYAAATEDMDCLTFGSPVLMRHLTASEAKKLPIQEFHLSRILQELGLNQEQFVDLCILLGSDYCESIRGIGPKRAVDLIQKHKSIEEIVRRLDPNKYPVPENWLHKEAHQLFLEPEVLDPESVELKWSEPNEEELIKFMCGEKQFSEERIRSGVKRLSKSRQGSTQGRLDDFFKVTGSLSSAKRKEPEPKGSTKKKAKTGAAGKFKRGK

This test has as its target Flap endonuclease 1 (Homo sapiens) (UniProt P39748). Put plainly: qHTS Assay for the Inhibitors of Human Flap endonuclease 1 (FEN1). Further: nearly all actives have a fitted effect of over 65% in size. The conditions noted are these: Recombinant FEN1 flap cleavage, fluorescence, 15 min; series mostly up to 114 µM; activity change, negative = inhibition: at the top concentration. The text has this:
The major human flap endonuclease FEN1 is an efficient structure-specific enzyme that recognizes and cleaves a 5'-unannealed DNA flap. It belongs to the RAD2 family nucleases, which are involved in DNA metabolism and are highly conserved in prokaryotes and eukaryotes. FEN1 is a key enzyme in DNA replication, repair and maintenance of genomic stability. 5'-flap removal by FEN1 is critical for Okazaki fragment processing during lagging strand DNA synthesis, long-patch base excision repair (LP BER), and regulating or facilitating recombination events. […] Deletion of the yeast FEN1 gene, i.e. rad27, results in an increased frequency of short DNA (3-32 bp) repeats, micro- and mini-satellite formation, trinucleotide repeat expansion, spontaneous recombination events, and a severe growth defect in association with cell cycle arrest in late S/G2 phase. […] Cells from fen1-/- blastocysts show increased apoptotic cell death after ionizing radiation treatment, and chicken cells lacking the fen1 gene are hypersensitive to DNA alkylating agents, e.g. methylmethane sulfonate (MMS) and N-methyl-N'-nitro-N-nitrosoguanidine (MNNG), as well as hydrogen peroxide.
NIH Chemical Genomics Center [NCGC]
NIH Molecular Libraries Probe Centers Network [MLPCN]
Assay Submitter (PI): David Wilson, National Institute of Aging
Three uL of reagents (buffer in column 3 and 4 as negative control and 10 nM FEN1 in columns 1, 2, and 5-48) were dispensed into 1,536-well black solid-bottomed plate. Compounds (23 nL) were transferred via Kalypsys pin tool equipped with 1536-pin array (10 nL slotted pins, V&P Scientific, San Diego, CA). The plates were then incubated for 15 min at room temperature, and 1 uL substrate (50 nM final concentration) were added to start the reaction read twice at 0 min read and 15 min on ViewLux reader. Throughout the screen, reagent bottle and all liquid lines were chilled and made light-tight to minimize reagent degradation. All screening operations were performed on a fully integrated robotic system (Kalypsys, San Diego, CA) containing one RX-130 and two RX-90 anthropomorphic robotic arms (Staubli, Duncan, SC). Library plates were screened starting from the lowest and proceeding to the highest concentration, and a "double-dipping" step of the highest concentration was required to access higher concentrations of compounds. Vehicle-only plates, with DMSO being pin-transferred to the entire column 5-48 compound area, were inserted uniformly at the beginning and the end of each library in order to monitor for and record any shifts in the background, which can be affected by reagent dispensers or loss in enzyme activity overtime. Screening data was corrected, normalized, and concentration-effect relationships were derived by using publicly-available curve fitting algorithms developed in-house (http://ncgc.nih.gov/pub/openhts). A four parameter Hill equation was fitted to the concentration-response data by minimizing the residual error between the modeled and observed responses.
On the technique in general: In qHTS, concentration-response curves come from the screen itself.
`CC(C)(C)c1ccc(C(=O)C[N+]2(C)CCCc3ccccc32)cc1` (configuration not stated): the “activity change, negative = inhibition” value was -18.8%.

On to `COc1cc(OC)c2c(C)cc(=O)oc2c1C(CCN1CCCCC1)c1ccc(N(C)C)cc1` (configuration not stated), for which the “activity change, negative = inhibition” value is -18.3%.

For the molecule `CCc1ccc(OCCCn2c(CCCNC(=O)C3CCCCC3)nc3ccccc32)cc1`, the “activity change, negative = inhibition” value was 7.45%.

For the molecule `Cn1nnc2c(N3CCN(c4ccccc4)CC3)ncnc21`, the “activity change, negative = inhibition” value was -13.6%.

Turning to `CCc1nnc(NC(=O)c2cc(S(=O)(=O)N3CCCCC3)ccc2C)s1`, the “activity change, negative = inhibition” value is -10.7%.

Consider `COc1ccc(CCNC(=O)C(=O)NCC(c2ccco2)S(=O)(=O)c2cccs2)cc1OC` (configuration not stated), for which the “activity change, negative = inhibition” value was -4.25%.

With `Oc1ccc(Cl)cc1C1C=C(c2ccc3c(c2)OCO3)NC(c2ccc(F)c(Br)c2)N1` (configuration not stated), the “activity change, negative = inhibition” value is -12.7%.

With `COc1ccc(/C=C/c2ccnc3ccccc23)cc1OC`, the “activity change, negative = inhibition” value was -27.7%.

For `Cc1cc(C)c2nc3nc(C)cc(C)c3c(N)c2c1`, the Potency was 39.8 µM (active).

Turning to `O=C(NNC(=O)c1ccccc1O)c1ccccc1O`, the “activity change, negative = inhibition” value is -1.19%.

In the case of `N#CC1=C(N)Oc2cc(O)ccc2C1C1CCCCC1` (configuration not stated), the “activity change, negative = inhibition” value is 0.703%.

On to `COCCNC(=O)Nc1ccc2nc(-c3ccco3)c(-c3ccco3)nc2c1`, for which the Potency was 11.2 µM (active).

Take `Cc1cc(C)cc(NC(=O)CSc2nc(=O)n(CCN3CCOCC3)c3c2CCC3)c1`: the “activity change, negative = inhibition” value is -3.17%.

For `COc1ccc(Cn2c(=O)[nH]c3cc(C(=O)N4CCN(C(=O)c5ccco5)CC4)ccc3c2=O)cc1`, the “activity change, negative = inhibition” value is -29.9%.

As for `CCCCCCC1(C)NC(c2ccc3c(c2)OCO3)=CC(c2ccccc2O)N1` (configuration not stated), the “activity change, negative = inhibition” value was -17.3%.

Consider `C#CCOCCOCCOCCNc1nc(N2CCN(C(=O)CCCCCCCCCCNC(=O)Cn3cc(CCCCCN)nn3)CC2)nc(N2CCN(C(=O)CCCCCCCCCCNC(=O)[C@H](CO)n3cc(CCCSC)nn3)CC2)n1`, for which the Potency was 39.8 µM (active).

On to `O=C(C[n+]1ccncc1)c1ccc2c(c1)CCCC2`, for which the “activity change, negative = inhibition” value is 13.6%.

In the case of `CC1(OC(=O)C2CCCC2)C(=O)C=C2C=C(c3ccc(C#N)cc3)OC=C2C1=O` (configuration not stated), the Potency is 20 µM (active).

On to `O=C(COC(=O)CCCN1C(=O)c2cccc3cccc(c23)C1=O)NC1CCS(=O)(=O)C1` (configuration not stated), for which the “activity change, negative = inhibition” value is -17.4%.

In the case of `CC[n+]1cc(C)ccc1/C=C/c1ccc(N(C)C)cc1`, the “activity change, negative = inhibition” value was -25%.

In the case of `Cc1ccc(Cl)cc1NC(=O)/C(C#N)=C\c1cn(Cc2ccc(F)cc2)c2ccccc12`, the Potency is 89.1 µM (active).

Consider `Cc1ccc(Nc2nnc(-c3ccc(C)c(S(=O)(=O)N4CCCCC4)c3)c3ccccc23)cc1`, for which the “activity change, negative = inhibition” value is -20.8%.

As for `CC(=O)c1ccc[n+](C(C)CCC(C)[n+]2cccc(C(C)=O)c2)c1` (configuration not stated), the “activity change, negative = inhibition” value was -9.54%.

Turning to `CN(C)c1ccc(/C=C/c2sc3ccccc3[n+]2CCCCBr)cc1`, the Potency was 50.1 µM (active).

`CN=C1S/C(=C\c2c(OC)cc(OC)cc2OC)C(=O)N1C`: the “activity change, negative = inhibition” value is -1.06%.

Regarding `Cc1ccc(C)c(Nc2nnc(-c3ccc(C)c(S(=O)(=O)N4CCCCC4)c3)c3ccccc23)c1`, the Potency is 89.1 µM (active).

Take `Cc1nc(/N=C(\N)NC(=O)NC2CCCCC2)nc2ccccc12`: the “activity change, negative = inhibition” value is -21.2%.

For the molecule `NC(=O)Nc1ccc(/C=C/c2ccnc3ccccc23)cc1`, the “activity change, negative = inhibition” value was 2.76%.

Take `O=C(NCc1ccccc1)c1cc(-c2cccc(Cl)c2)on1`: the “activity change, negative = inhibition” value was 4.6%.

For the molecule `CN(C(=N)N)c1ccc(/C=C2\C=Cc3ccccc32)cc1`, the “activity change, negative = inhibition” value was -10.5%.

In the case of `Nc1nc(N)c(N=O)c(N)n1`, the “activity change, negative = inhibition” value was -13.9%.

On to `COc1cc(OC)c(OC)cc1/C=C1\C=Cc2ccccc21`, for which the “activity change, negative = inhibition” value was -23.5%.

As to `O=C1NC(c2ccc(-c3ccccc3[N+](=O)[O-])o2)C(C(=O)c2ccc(Cl)cc2)C(O)(C(F)(F)F)N1` (configuration not stated), the “activity change, negative = inhibition” value was -22.5%.

Turning to `CC(C)(C)OC(=O)N1CCC(c2c(C(=O)NCc3ccccn3)cnn2-c2ccc(F)cc2)CC1`, the “activity change, negative = inhibition” value was 17.5%.

As for `CCOC(=O)c1c(C)[nH]c(CCC(=O)NCCCN2CCN(c3cccc(Cl)c3)CC2)c1C`, the “activity change, negative = inhibition” value was -10.7%.

For `COc1nc(N=C(N)N)nc2c(C)cccc12`, the Potency was 39.8 µM (active).

Take `NS(=O)(=O)c1ccc(NC(=O)CSc2nnc3c(n2)[nH]c2ccccc23)cc1`: the “activity change, negative = inhibition” value is 11.1%.

For `CN(C(=O)CSc1nc2ccc(NC(=O)COc3ccccc3)cc2s1)c1ccccc1`, the “activity change, negative = inhibition” value is 3.32%.

Regarding `Cc1ccc(Cn2cnc3c(cnn3C(C)(C)C)c2=O)c(F)c1`, the “activity change, negative = inhibition” value was -14.4%.

For `Cc1ccc(-c2cc(N)n(Cc3cccc(Cl)c3)n2)cc1`, the “activity change, negative = inhibition” value was -16.4%.

As to `CCN(CC)C(=O)CSC(Nc1cccc(F)c1)=C(C#N)C#N`, the “activity change, negative = inhibition” value was -0.693%.

For `CC(C)(C)c1ccc(S(=O)(=O)Nc2ccc(O)c(Sc3nc4ccccc4s3)c2)cc1`, the “activity change, negative = inhibition” value is -27%.

With `CCC1(C)Cc2c(sc3[nH]c(=S)n(Cc4ccccc4)c(=O)c23)CO1` (configuration not stated), the “activity change, negative = inhibition” value is -2.77%.

As for `CCOC(=O)COc1cc(OCC(=O)OCC)c2c(=O)cc(-c3ccccc3)oc2c1`, the “activity change, negative = inhibition” value was 5.91%.

Turning to `Cn1c(COc2ccccc2C(C)(C)C)nc2ccccc21`, the “activity change, negative = inhibition” value was -2.63%.

Take `SCc1nc2ccc(Cl)cc2[nH]1`: the “activity change, negative = inhibition” value is 3.96%.

Regarding `Cc1ccc(C(=O)O)cc1-c1ccc(/C=C2\SC(=O)N(CC(=O)Nc3ccc4c(c3)OCO4)C2=O)o1`, the Potency is 39.8 µM (active).

Turning to `CCOc1cccc2c1N[C@@H](c1ccc(C(=O)O)cc1)[C@H]1CC=C[C@@H]21`, the Potency is 14.1 µM (active).

As to `COc1c(O)cc2oc(-c3ccc(O)c(O)c3)cc(=O)c2c1O`, the Potency is 17.8 µM (active).

Regarding `O=C(COc1ccccc1C(=O)Nc1ccccc1)Nc1cccc(F)c1`, the “activity change, negative = inhibition” value was 2.36%.

Take `Cc1ccc(S(=O)(=O)N2CCN(c3nc(-n4cnc5ccccc54)nc4ccccc34)CC2)cc1`: the “activity change, negative = inhibition” value was -4.02%.

For `CS(=O)c1ccc(/C=C2\C=Cc3ccccc32)cc1` (configuration not stated), the “activity change, negative = inhibition” value was 1.4%.
